# The supplement of paper PMC9844399
# Where a name gives a salt, the structure may show the parent alone.
# Tested on: HeLa
# Assay: nuclear count per well, robust Z-score vs DMSO; higher = more cells (less toxicity)
# Conditions: 10 µM; 6 h
# 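Also: Hoechst-stained nuclei counted by automated confocal imaging of four fields per well in 384-well plates, with the robust Z-score based on the per-plate DMSO median and robust SD.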
row,Structure (SMILES),nuclear count per well
1,NC[C@H]1O[C@H](O[C@H]2[C@H](O)[C@@H](O[C@H]3O[C@H](CO)[C@@H](O)[C@H](N)[C@H]3O)[C@H](N)C[C@@H]2N)[C@H](O)[C@@H](O)[C@@H]1O [Kanamycin Sulfate],0.2
2,CC(C)NCC(O)COc1ccc(CCOCC2CC2)cc1 (centres undefined),0.273
3,CNC(=C[N+](=O)[O-])NCCSCc1csc(CN(C)C)n1 [Nizatidine],0.264
4,CCC[C@@H]1C[C@@H](C(=O)N[C@@H]([C@H]2O[C@H](SC)[C@H](O)[C@@H](O)[C@H]2O)[C@H](C)Cl)N(C)C1,-0.00882
5,CN(Cc1cnc2nc(N)nc(N)c2n1)c1ccc(C(=O)N[C@@H](CCC(=O)O)C(=O)O)cc1 [Methotrexate],0.0439
6,N[C@@H]1[C@H]2CN(c3nc4c(cc3F)c(=O)c(C(=O)O)cn4-c3ccc(F)cc3F)C[C@@H]12 [Trovafloxacin mesylate],-0.169
7,COc1cc2c3cc1Oc1c(OC)c(OC)cc4c1[C@@H](Cc1ccc(OC(=O)c5ccc([N+](=O)[O-])cc5)c(c1)Oc1ccc(cc1)C[C@@H]3N(C)CC2)N(C)CC4 [E6 berbamine],0.0814
8,CC(=O)c1ccc(S(=O)(=O)NC(=O)NC2CCCCC2)cc1 [Acetohexamide],0.532
9,OCCOCCN1CCN(C2=Nc3ccccc3Sc3ccccc32)CC1 [Quetiapine Fumarate],0.149
10,CN1CCN(C2=Nc3ccccc3Oc3ccc(Cl)cc32)CC1 [Loxapine Succinate],0.347
11,CCCCC[C@H](O)/C=C/[C@H]1C(=O)C[C@H](O)[C@@H]1C/C=C\CCCC(=O)O [Prostaglandin  D2],-0.144
12,CC(C)OC(=O)C(C)(C)Oc1ccc(C(=O)c2ccc(Cl)cc2)cc1 [Fenofibrate],0.0273
13,CN1CCC(=C2c3ccccc3C=Cc3ccccc32)CC1 [Cyproheptadine hydrochloride sesquihydrate],1.34
14,O=P(O)(O)C(O)(Cn1ccnc1)P(=O)(O)O [Zoledronic acid],0.461
15,Cc1ccc(Nc2nccc(N(C)c3ccc4c(C)n(C)nc4c3)n2)cc1S(N)(=O)=O,-0.0602
16,C[C@H](CCC(=O)O)[C@H]1CC[C@H]2[C@@H]3CC[C@@H]4C[C@H](O)CC[C@]4(C)[C@H]3CC[C@]12C [Lithocholic acid],-0.455
17,CCS(=O)(=O)CCn1c([N+](=O)[O-])cnc1C [Tinidazole],-1.65
18,CCOC(=O)C1=C(COCCN)NC(C)=C(C(=O)OC)C1c1ccccc1Cl (centres undefined) [Amlodipine],-0.153
19,CC1=C(/C=C/C(C)=C/C=C/C(C)=C/C(=O)O)C(C)(C)CCC1 [Tretinoin],1.08
20,"CC(C)(C)c1cc(O)c(C(C)(C)C)cc1O [2,5-Ditertbutylhydroquinone]",-0.952

row,Structure (SMILES),nuclear count per well
1,NCc1ccc(S(N)(=O)=O)cc1,0.139
2,Cc1onc(-c2ccccc2)c1C(=O)N[C@@H]1C(=O)N2[C@@H]1SC(C)(C)[C@@H]2C(=O)O [Oxacillin sodium salt monohydrate],0.042
3,CCCCCCCCCCCCCCCC(=O)C1=C(O)[C@@H](CO)OC1=O,0.247
4,O[C@H]1[C@H]2c3cc4c(cc3CN3CCC(=C[C@@H]1O)[C@H]23)OCO4 [Lycorine],-3.36
5,Cc1cc(C)cc(OCC2CNC(=O)O2)c1 (centres undefined) [Metaxalone],-0.471
6,CN[C@H]1CC[C@@H](c2ccc(Cl)c(Cl)c2)c2ccccc21 [Sertraline hydrochloride],-0.819
7,CCc1cccc2c3c([nH]c12)C(CC)(CC(=O)O)OCC3 (centres undefined) [Etodolac],-1.07
8,COc1ccc2cccc(CCNC(C)=O)c2c1 [Agomelatine],-0.949
9,Nc1ccn([C@@H]2O[C@H](CO)[C@@H](O)[C@@H]2O)c(=O)n1 [Cytarabine],-2.12
10,Clc1ccc2nsnc2c1NC1=NCCN1,0.891
11,CCCCCCCCCCCCC/C=C/[C@@H](O)[C@H](CO)NCCCCCCCC [C8 Ceramine],0.668
12,CC(C(=O)O)c1cccc(Oc2ccccc2)c1 (centres undefined) [Fenoprofen Calcium],0.0036
13,CCC1=C(C)CN(C(=O)NCCc2ccc(S(=O)(=O)NC(=O)N[C@H]3CC[C@H](C)CC3)cc2)C1=O [Glimepiride],0.315
14,CC/C(=C(\c1ccccc1)c1ccc(OCCN(C)C)cc1)c1ccccc1 [Tamoxifen],-0.0627
15,O=C1Cc2cc(CCN3CCN(c4nsc5ccccc45)CC3)c(Cl)cc2N1 [Ziprasidone],1.42
16,Nc1c(Br)cc(Br)cc1CN[C@H]1CC[C@H](O)CC1 [Ambroxol hydrochloride],-1.45
17,CCCCC/C=C\C/C=C\CCCCCCCCCC(=O)O [Eicosadienoic acid (20:2 n-6)],0.113
18,CCCCCCCCCCCCCCCCCCOC[C@H](COP(=O)([O-])OCC[N+](C)(C)C)OC(C)=O,-0.474
19,CC1(C)CCC(C)(C)c2cc(C(=O)Nc3ccc(C(=O)O)cc3)ccc21,1.49
